Only some compounds are listed: those with a hit (about 7.6% of all), similar ones and a draw of the others.
RORg inh = qHTS for inhibitors of ROR gamma transcriptional activity; Potency, µM (doses to about 53.6 µM), without a hit: at the top dose activity change, negative = inhibition, most hits filed as inhibitors; Nuclear receptor ROR-gamma (Mus musculus), P51450; Drosophila S2 Gal4-RORgamma UAS-luciferase reporter, 20 h; 310,000 compounds, 5.4% hits; further: potency means the concentration at half of the fitted maximal effect; on the % scale 0 is the no-effect control and ±100 the full control effect; nearly all actives have a fitted effect of over 60% in size
Target sequence (P51450 whole entry, looked up, the tested form may be a part): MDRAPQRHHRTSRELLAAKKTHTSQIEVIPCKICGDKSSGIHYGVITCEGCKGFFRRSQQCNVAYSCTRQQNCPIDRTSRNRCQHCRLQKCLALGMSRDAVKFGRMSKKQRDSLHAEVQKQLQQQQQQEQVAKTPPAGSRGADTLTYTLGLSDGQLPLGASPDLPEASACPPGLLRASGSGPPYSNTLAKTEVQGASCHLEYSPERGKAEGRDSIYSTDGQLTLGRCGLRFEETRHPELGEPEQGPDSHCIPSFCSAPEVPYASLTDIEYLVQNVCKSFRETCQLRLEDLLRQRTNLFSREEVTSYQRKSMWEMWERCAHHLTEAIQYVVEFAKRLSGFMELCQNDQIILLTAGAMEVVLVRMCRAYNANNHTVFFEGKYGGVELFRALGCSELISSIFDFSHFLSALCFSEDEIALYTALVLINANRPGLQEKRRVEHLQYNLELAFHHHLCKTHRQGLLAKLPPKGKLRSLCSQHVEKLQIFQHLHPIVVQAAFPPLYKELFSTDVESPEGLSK
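Stably transfected Drosophila Schneider cells are the test system, with ROR gamma fused to Gal4 and luciferase under UAS control; luminescence is read after 20 hr of 700 uM copper sulfate induction at ambient temperature.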
p53 reactivator = qHTS assay for re-activators of p53 using a Luc reporter | 320,000 compounds, 0.063% hits | H1299 p53-A138V BP100-luciferase reporter, luminescence, 24 h | Potency, µM (titrated, usually from 92.2 µM), inactives show top-dose activity change, positive = activation, actives largely listed as activators; further: potency means the concentration at half of the fitted maximal effect; % of control where 0% means no effect; nearly all actives have a fitted effect of over 45% in size
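H1299 (p53-null), stable ts p53-A138V + BP100-Luc; 1000 cells/well, Opti-MEM/10% FBS; cpd 4 pt, 1:5; 24 h, 37 deg C, 5% CO2; detection reagent 10 min RT; luminescence.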
ELG1 repair inh = qHTS screen for small molecules that inhibit ELG1-dependent DNA repair in human embryonic kidney (HEK293T) cells expressing luciferase-tagged ELG1; Potency, µM (top dose mostly 46.1 µM), for inactives: at the highest dose activity change, negative = inhibition, actives largely listed as inhibitors; 330,000 compounds, 2.3% hits; AID 504467, 2011; HEK293T ELG1-luciferase reporter, luminescence, 16 h; DNA damage induced by 5-fluorouridine; further: potency means the concentration at half of the fitted maximal effect; on the % scale 0 is the no-effect control and ±100 the full control effect; nearly all actives have a fitted effect of over 55% in size
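Step one: seed 2,000 cells per well. Step two: pin-transfer compound or DMSO alongside 5-fluorouridine. Step three: incubate 16 hr, 37 °C, 5% CO2. Step four: add ONE-Glo, wait 30 min, read luminescence.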
Gal4-VP16 FLuc = VP16 counterscreen qHTS for inhibitors of ROR gamma transcriptional activity | Drosophila S2 Gal4-VP16 UAS-luciferase, luminescence, 20 h | Potency, µM (series often up to 53.6 µM), for the others: at the highest dose activity, negative = inhibition, actives largely listed as inhibitors | 310,000 compounds, 3.5% hits;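 further: Gal4-VP16 expression switched on by copper sulfate through the metallothionein promoter; potency means the concentration at half of the fitted maximal effect; on the % scale 0 is the no-effect control and ±100 the full control effect; nearly all actives have a fitted effect of over 50% in size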
Giardia kill = Small Molecules that selectively kill Giardia lamblia: qHTS; Giardia lamblia trophozoite viability; activity change, % at 7.66 µM, hits read low; 340,000 compounds, 0.15% hits; AID 540267, 2011; in the data active means activity change below about -80%; inconclusive means between about -30% and that limit;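 further: parasites exposed to compound for two days anaerobically before the ATP read; on the % scale 0 is the no-effect control and ±100 the full control effect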
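Trophozoites 100 cells/well + cpd; 48 hrs, 37 deg C, anaerobic. ATPLite 1-Step added, 15-30 min RT, luminescence read (ATP-based viability).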
BRCA1 expr up = qHTS Assay to Identify Small Molecule Activators of BRCA1 Expression; MCF7-BRCA1-FFLuc reporter, luminescence, 48 h; response scale: scaled: vehicle 0%, 10 µM genistein 100%; Potency, µM (highest dose often 46.1 µM), for the others: at the top dose activation, usual class: activators; 380,000 compounds, 1.1% hits; AID 624202, 2012; further: potency means the concentration at half of the fitted maximal effect; nearly all actives have a fitted effect of over 80% in size
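MCF7 cells carrying a BRCA1-firefly luciferase reporter (2000 cells/well, phenol-red free MEM) were attached for 2 h at 37 °C, then given compounds for 48 h. Luminescence was read 15 min after luciferase reagent; activity normalized to genistein (10 microM) and DMSO.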
* hit, by the source's call; ? = inconclusive; / = not tested or not shown; [ ] = dose if it differs, or a comment. Unless noted, the call rests on the fitted dose curve; in most records, active means well fitted curve in the direction sought with a large enough effect; inconclusive means small, poorly fitted or top-dose-only effect, or another doubt; inactive means no such curve, though single readings can be large; an effect the other way counts as inactive or inconclusive.

SMILES | RORg inh | p53 reactivator | ELG1 repair inh | Gal4-VP16 FLuc | Giardia kill | BRCA1 expr up
COc1ccc2cc(-c3cc(C(=O)O)c4ccccc4n3)ccc2c1 | 3.8% | -9.0% | ? | -2.0% | -105.1* | -94.7%
CC(C)C(=O)OC/C(O)=C(\C#N)c1nc2ccccc2[nH]1 | 6.31µM* | -0.5% | -9.2% | 10µM* | 8.0 | -13.9%
CCc1ccc2c(c1)/C(=C/C(=O)c1cccs1)C(=O)N2 | 5.62µM* | -71.1% | 26.5% | 10µM* | 3.2 | -64.7%
CCOC(=O)c1cccc(NC(=O)CCc2c(C)nc3cc(-c4ccc(Cl)cc4)nn3c2C)c1 | / | / | / | / | / | -36.8%
O=C(OCCN1CCOCC1)c1ccc2c(c1)OCCO2 | -14.1% | / | / | -5.1% | 5.9 | 7.94µM*
Cc1ccc(N=Nc2ccc(O)c(/C=N\NC(=O)c3ccc(N)cc3)c2)cc1C | 3.16µM* | 16.9% | -2.2% | 2.24µM* | 2.6 | -76.1%
O=C(NCc1cc2ccccc2[nH]1)C1CCC(=O)N(CC2CCCCC2)C1 (configuration not stated) | / | / | / | / | / | -42.9%
Cc1nc2sc(C(c3ccc(Cl)cc3)N3CCN(c4ccccc4F)CC3)c(O)n2n1 (configuration not stated) | -11.3% | -24.7% | -12.0% | -13.3% | -11.1 | -0.3%
O=C(Nc1ccccc1N1CCCCC1)c1ccc(F)c(S(=O)(=O)N2CCOCC2)c1 | / | -6.2% | 13µM* | / | -3.5 | -48.2%
COC(=O)c1ccc2c(=O)[nH]c(CCl)nc2c1 | 12.6µM* | -6.4% | -2.7% | -17.3% | -16.5 | 12.7%
O=C(N/N=C/c1ccc(N2CCCCC2)o1)c1ccccc1 | 5.01µM* | -33.2% | -17.1% | 5.01µM* | -11.9 | -40.6%
c1ccc(Nc2ncnc3sccc23)cc1 | -28.2% | 2.4% | 7.9% | -11.2% | -6.0 | 17.9%
COc1ccc(NC(=O)N2CCc3ccccc3C2)cc1 | 0.7% | 26.2% | ? | 2.1% | 20.8 | 7.94µM*
O=C1CC(N2CCCCC2)C(=O)N1c1ccccc1 (configuration not stated) | 10µM* | 1.1% | 10.4% | 20µM* | -25.0 | -14.7%
COc1ccc(-n2c(SCC(=O)/C(C#N)=C(\C)N)nc3ccccc3c2=O)cc1OC | ? | -0.5% | -7.0% | 3.4% | -16.5 | -16.3%
CCCCn1c(N)c(N(CC(C)C)C(=O)c2cccc(S(=O)(=O)N(CC)c3ccccc3)c2)c(=O)[nH]c1=O | / | / | / | / | -7.2 | -10.0%
O=C(O)c1cnnc2ccccc12 | / | / | / | / | 0.5 | -18.0%
S=c1[nH]nc(-c2cc(-c3ccccc3)n[nH]2)n1/N=C/c1cccc(Cl)c1 | ? | -0.3% | ? | ? | -17.9 | -26.5%
Cn1c(/C(C#N)=C(\O)c2cccc(F)c2)nc2ccccc21 | 7.08µM* | 6.4% | 20.6% | 7.08µM* | 7.6 | -37.8%
O=C(NC(=S)N1CCCCC1c1cccnc1)c1ccc(F)cc1 (configuration not stated) | 0.891µM* | 4.3% | 0.8% | 2.51µM* | 13.6 | 2.1%
CC(=O)c1ccc(NC(=O)CSc2nccn2C)cc1 | -3.1% | 5.1% | ? | ? | 12.4 | 11.2µM*
N#C/C(=C\c1coc2ccccc2c1=O)C(N)=S | 12.6µM* | -12.7% | -5.2% | ? | -5.3 | 1.2%
Oc1c(Cl)ccc(Cl)c1Cl | 1.9% | / | / | 1.4% | / | /
CC(NC(=O)c1cc([N+](=O)[O-])cc([N+](=O)[O-])c1)c1ccc(-n2ccnc2)cc1 (configuration not stated) | -30.0% | -12.6% | -4.4% | -2.3% | -7.3 | -14.8%
CCOc1ccccc1C(=O)NCC(=O)OCc1csc(CC(=O)Nc2ccc(C)cc2)n1 | / | ? | 3.2% | / | 2.5 | 32.7%
SMILES | RORg inh | p53 reactivator | ELG1 repair inh | Gal4-VP16 FLuc | Giardia kill | BRCA1 expr up
COc1cc(-c2nnc(SCCOc3ccc(Cl)cc3)o2)cc(OC)c1OC | / | / | / | / | / | -8.5%
CC(C)C[C@@H](CC(=O)N[C@H](CC(=O)N[C@@H]1CCNC[C@H]1C(=O)N[C@H](CC(=O)N[C@@H](CCC(=O)O)CC(=O)O)Cc1c[nH]c2ccccc12)C(C)C)NC(=O)[C@@H]1CCCC[C@H]1N | 5.4% | / | / | 1.5% | / | /
O=S(=O)(CCN1CCN(C(c2ccccc2)c2ccccc2)CC1)C(F)(F)F | ? | ? | 10.6% | 15.8µM* | -2.8 | 0.7%
O=C1C(=O)c2ccccc2C(O)=C1C1CCC(c2ccc(Cl)cc2)CC1 (configuration not stated) | 12.6µM* | 2.7% | 11.3% | 5.01µM* | 14.6 | -15.4%
CSC(=S)N/N=C/c1ccccc1 | 1.41µM* | -0.9% | 5.5% | 3.16µM* | 14.1 | -18.5%
Cc1c(C)c2cc(Cl)c(OCC(=O)NCCCN3CCCC3=O)cc2oc1=O | / | / | / | / | / | 0.0%
O=C(Nc1ccccc1)N1CCC(=S)Nc2ccccc21 | -35.2% | -1.2% | -0.4% | -3.7% | -10.5 | -16.0%
COc1ccccc1NC(=O)c1cc(S(=O)(=O)NCc2ccccc2)ccc1F | ? | -5.6% | 16.4µM* | -9.0% | -11.0 | -22.3%
O=C(O)COc1ccc(/C=N/NC(=O)C(O)(c2ccccc2)c2ccccc2)cc1 | -21.6% | 1.1% | 5.6% | -0.9% | -5.0 | -6.7%
CN(C)S(=O)(=O)c1cccc(NC(=O)COC(=O)[C@H](Cc2ccccc2)NC(=O)c2ccco2)c1 | / | 4.5% | 3.7% | / | -10.5 | -4.6%
Cc1cc(Cl)ccc1OCC(=O)NC(=S)Nc1ccc(Cl)cn1 | 5.62µM* | 10.8% | ? | -6.2% | -19.4 | -1.5%
COc1cc(/C=C2\CC/C(=C\c3cc(OC)c(O)c(OC)c3)C2=O)cc(OC)c1O | ? | -7.2% | 7.31µM* | ? | -6.4 | -85.6%
CC1(C(=O)Nc2cccc(C(F)(F)F)c2)Cc2c(-c3ccccc3)ccnc2O1 (configuration not stated) | / | / | / | / | / | -5.1%
Fc1cccc(-c2nnn3c2nc(NC2CCCCC2)c2ccccc23)c1 | / | / | / | / | / | 11.4%
COCCOC(=O)C1=C(C)N(c2ccccc2)C(=O)NC1c1cccc([N+](=O)[O-])c1 (configuration not stated) | ? | -4.9% | -11.3% | 17.8µM* | 0.2 | -32.0%
C=CCN(CC=C)CC(=O)Nn1c(C)ccc1C | / | / | / | / | -1.3 | -11.1%
COc1ccc(C/C(C)=N/NC(=S)Nc2ccccc2F)cc1 | 6.2% | 8.5% | ? | -4.5% | -9.5 | ?
Cc1ccc(C2N(C)c3ccccc3-c3nc4ccccc4n32)o1 (configuration not stated) | 10µM* | -3.4% | 0.0% | -16.1% | -3.1 | -45.2%
CCN(c1cccc(C)c1)S(=O)(=O)c1c(C)[nH]c(=O)[nH]c1=O | -6.3% | 4.9% | 5.1% | -4.0% | 0.8 | -3.4%
O=C(CSc1ccsc1[N+](=O)[O-])NC1CCCC1 | 7.9% | 17.7% | -6.7% | 5.3% | -90.4* | 33.2%

Assay outcomes from PubChem.
